Drawing on PubChem BioAssay AID1240 (Sanford-Burnham Center for Chemical Genomics, 2008), this text covers displacement for 104 compounds.

Screen size: about 50,000 compounds; about 800 (1.6%) showed an effect of 50% or more. The list comes from a sample in which strong results are over-represented; it also holds similar structures and randomly drawn compounds.

Sequence of Bcl-2-like protein 10 (Homo sapiens) (Q9HD36 whole entry, looked up): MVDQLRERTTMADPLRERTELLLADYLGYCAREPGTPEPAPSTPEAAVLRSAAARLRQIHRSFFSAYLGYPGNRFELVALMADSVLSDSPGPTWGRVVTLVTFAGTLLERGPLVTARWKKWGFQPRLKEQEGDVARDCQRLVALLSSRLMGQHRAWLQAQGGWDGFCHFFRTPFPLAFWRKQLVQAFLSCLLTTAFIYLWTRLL

The experiment concerns the target Bcl-2-like protein 10 (Homo sapiens) (UniProt Q9HD36). Put plainly: Phenotype converters, Bcl-B/TR3 peptide binding displacement, primary biochemical FP (AID 1240).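 Also: 0% = Bcl-B with tracer peptide and DMSO and 100% = tracer peptide lacking Bcl-B.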 To be noted: GST-Bcl-B / FITC-TR3 peptide fluorescence polarization; stronger effect = higher value; compound at 3.75 mg/L.
As for `Cc1cc(C(=O)Nc2cccc(C)c2C)ccc1[N+](=O)[O-]`, the displacement stood at 15.9%.
`CCOc1ccc(C(=O)Nc2ccc(-c3nc4ccc(C)cc4s3)cc2)cc1`: the displacement was 13.3%.
Regarding `CCC1=NN2C(=N)/C(=C/c3ccc(-c4ccccc4C(=O)OC)o3)C(=O)N=C2S1`, the displacement is 3.5%.
In the case of `O=C(c1cccc(F)c1)N1CCN(c2ccccc2)CC1`, the displacement was -5.4%.
For `CCOC(=O)c1ccc(-c2ccc(/C=C3/SC(=S)N(CC)C3=O)o2)cc1`, the displacement worked out at 31%.
For the compound `Cc1ccc(N2C(=O)NC(=O)/C(=C/c3ccc(C)c([N+](=O)[O-])c3)C2=O)cc1`, the displacement came to -16.7%.
As for `COc1ccc(/C=C2/SC(=S)N(Cc3ccccc3)C2=O)c2ccccc12`, the displacement was 60.2%.
With `COc1ccccc1C1CC(c2ccc(F)cc2)=NN1c1ccccc1` (centres undefined), the displacement was 5.4%.
Take `Cc1nc(-c2ccccc2)sc1C(=O)Nc1cccc2ccccc12`: the displacement is 13.1%.
`N#C/C(=C/c1ccc(-c2ccc3c(c2)C(=O)NC3=O)o1)C(N)=O`: the displacement was found to be 140%.
On to `O=c1c2ccccc2nc(/C=C/c2ccccc2[N+](=O)[O-])n1-c1cccc2ccccc12`, for which the displacement worked out at -7%.
As for `Cc1oc2ccc(OCc3ccccc3Cl)cc2c1C(=O)O`, the displacement was 5.8%.
In the case of `O=C(CCN1C(=O)/C(=C/c2ccc(F)cc2)SC1=S)Nc1cc([N+](=O)[O-])ccc1O`, the displacement stood at 25.6%.
Turning to `COc1ccccc1/C=C1\C=C(c2ccc(Cl)cc2)OC1=O`, the displacement is 9.6%.
As for `COc1ccc(N=Cc2c(O)n(-c3ccccc3)c(=O)[nH]c2=O)cc1Cl`, the displacement amounted to 113%.
Take `COc1cc([N+](=O)[O-])ccc1-c1ccc(/C=C2/C(=N)N3N=C(C(C)C)SC3=NC2=O)o1`: the displacement was 77%.
With `O=C(Nc1c(C(=O)N2CCN(Cc3ccccc3)CC2)cnn1-c1ccccc1)c1cccc(F)c1`, the displacement was determined as 3%.
Then `O=C(CCN1C(=O)c2ccccc2C1=O)NCC1CCCO1` (centres undefined), with 9.6%.
Take `COc1cccc(C2NC(=O)NC(C)=C2C(=O)Nc2ccccc2C)c1` (centres undefined): the displacement was found to be 4.3%.
As to `CCN1C(=O)/C(=C\c2ccccc2)C(C(=O)OC)=C1C`, the displacement is -23.3%.
With `Cc1ccc([N+](=O)[O-])cc1-c1ccc(/C=C2/C(=O)NC(=O)N(C)C2=O)o1`, the displacement came out at -8%.
On to `Cc1ccc(NC(=S)NN2CCN(C)CC2)cc1`, for which the displacement was 5.2%.
To `CCC(=O)Oc1cc2oc(=O)c(CC)c(C)c2cc1CC` belongs 10.1%.
`FC(F)(F)c1ccccc1CN1CCN(C2CCCCC2)CC1`: the displacement was 1.4%.
Regarding `O=C1NC(=O)N(c2ccc(Cl)cc2)C(=O)/C1=C/c1ccc(-c2ccc(Cl)cc2[N+](=O)[O-])o1`, the displacement stood at 10.6%.
`CCc1ccc(/C=C(/C#N)c2nc(-c3ccc(Br)cc3)cs2)cc1`: the displacement is -3.5%.
As to `COc1ccc(NC(=O)CCN2C(=O)/C(=C/c3ccc(F)cc3)SC2=S)cc1`, the displacement was 12.3%.
Consider `COc1ccc(/C=C2\SC(=O)N(CCC(=O)Nc3ccccc3C)C2=O)cc1OC`, for which the displacement was 79.4%.
To `COc1ccc(/C=C/C(=O)Nc2ccc(Br)cc2C(=O)c2cc(OC)c(OC)c(OC)c2)cc1OC` belongs 1.6%; to `O=C1NC(=O)/C(=C\c2ccc(O)cc2)S1`, 1.8%.
Turning to `COc1ccc(/C=C2\C(=O)NC(=O)N(c3ccc(F)cc3)C2=O)cc1OC`, the displacement is -27.7%.
In the case of `COc1cc(NC(=O)c2cc(-c3cccs3)nc3ccccc23)c(OC)cc1Cl`, the displacement came out at 55.2%.
Consider `CCn1nnnc1-c1ccc(OC)c(S(=O)(=O)Nc2ccc(F)cc2)c1`, for which the displacement stood at 6.1%.
With `COc1ccccc1N=Cc1c(O)c(C(=O)Nc2ccccc2)cc2ccccc12`, the displacement came to 105%.
Consider `COc1ccc(OC)c(/C=C2/C=C(c3ccccc3)OC2=O)c1`, for which the displacement stood at -24.5%.
As for `Cc1cc(Cl)ccc1NC(=O)C(=O)N/N=C/c1ccccc1F`, the displacement was 4.5%.
Take `CCOc1cccc(C(=O)Nc2ccc(C(=O)Nc3cccc(-c4nc5ccccc5o4)c3)cc2)c1`: the displacement was determined as 0.7%.
As to `CC(=O)c1ccc(NC(=O)C2CC(=O)N(C3CCCCC3)C2)cc1` (centres undefined), the displacement is 11.1%.
In the case of `CCOC(=O)c1c(NC(=O)CC2Nc3ccccc3NC2=O)sc(C)c1C` (centres undefined), the displacement is -9.5%.
`Cc1ccsc1/C=C(\C#N)c1nc(-c2cc3cc(Br)ccc3oc2=O)cs1`: the displacement is -10.8%.
In the case of `N#C/C(=C(/O)CO/N=C/c1ccccc1Cl)c1nc2ccccc2[nH]1`, the displacement was determined as 53.6%.
To `Cc1ccc(Cc2cnc(NC(=O)c3cccc([N+](=O)[O-])c3)s2)cc1` belongs 26.3%; to `Cc1ccc(-c2ccc(OCC(=O)Nc3ccccc3C(N)=O)cc2)cc1`, 4.4%; to `Cc1cc(Cl)ccc1NC(=O)Cc1ccccc1`, -10%.
In the case of `CC1=Nc2ccccc2/C1=C\c1sc(=S)n(-c2ccccc2)c1O`, the displacement is 104%.
As to `NC(=O)c1c(NC(=O)Nc2ccc(Cl)cc2)sc2c1CCCC2`, the displacement is 0.8%.
Then `O=C1NC(=O)N(c2ccc(Cl)cc2)C(=O)/C1=C/c1ccc(-c2ccc(Cl)c(C(=O)O)c2)o1`, with 72.5%; and `COc1ccc(-c2cc(C(=O)Nc3ccccc3OC)c3ccccc3n2)cc1`, with 14.2%.
Turning to `O=C1c2ccc(Oc3ccc4c(c3)C(=O)N(Cc3cccnc3)C4=O)cc2C(=O)N1Cc1cccnc1`, the displacement stood at -7%.
Turning to `Cc1ccsc1/C=C1\SC(N2CCN(C)CC2)=NC1=O`, the displacement is 3%.
As for `Cc1ccc(-c2ccccc2)n1-c1ccccc1C(=O)O`, the displacement was 86.8%.
As for `O=[N+]([O-])c1ccccc1/C=N/N1CCN(Cc2ccc(Cl)cc2)CC1`, the displacement was -1.7%.
With `FC(F)(F)c1cccc(NC(=S)NCc2ccc3c(c2)OCO3)c1`, the displacement was -6.8%.
Then `COc1ccc(/C=C2\SC(N)=NC2=O)cc1`, with 124%; and `O=C(Nc1cc(Br)cc2cccnc12)c1ccc(Cl)cc1`, with -7.2%; and `CN1CCN(C2=C(Cl)C(=O)N(c3ccc(Br)cc3)C2=O)CC1`, with 15.9%.
For the compound `COc1ccc(NC(=O)/C(C#N)=C/c2cn(CC(=O)Nc3ccccc3)c3ccccc23)cc1`, the displacement was found to be -21.4%.
For the compound `COc1ccc(/C=C2/SC(=O)N(CC(=O)Nc3ccc(C)c(C)c3)C2=O)cc1OC`, the displacement was 67%.
Then `O=C1/C(=C/c2cn(-c3ccccc3)nc2-c2cccs2)SC(=S)N1C1CCS(=O)(=O)C1` (centres undefined), with 100%; and `COc1ccc(-c2csc(/C(C#N)=C/c3sccc3C)n2)cc1OC`, with 181%.
As for `N/C(Cc1cccc2ccccc12)=N\OC(=O)c1cccs1`, the displacement came out at 98.4%.
Take `CCOc1ccccc1NC(=O)CN1C(=O)/C(=C/c2cccc(Br)c2)SC1=S`: the displacement worked out at 78.7%.
For `Cc1cc(C)c(-n2c(O)c(/C=C3\C=Nc4ccccc43)c(=O)[nH]c2=O)c(C)c1`, the displacement was -4.1%.
To `O=C(ON=C1c2ccccc2-c2ccccc21)c1ccc(Cl)cc1Cl` belongs 13.1%; to `CN1C(=O)NC(=O)/C(=C\c2ccc(Cl)cc2Cl)C1=O`, 3.8%.
Regarding `CCCN=C(C)c1c(C)[nH]n(-c2nc3ccccc3s2)c1=O`, the displacement came out at 68.8%.
Take `O=C(COc1ccccc1[N+](=O)[O-])Nc1ccc2oc(-c3ccccc3F)nc2c1`: the displacement was 2.9%.
With `COc1ccc(N/C=C/C(=O)c2ccco2)cc1`, the displacement is 11.7%.
In the case of `COc1ccc(NC(=O)Nc2ccccc2C(F)(F)F)cc1`, the displacement was 8.4%.
`Cn1c(CNc2ccccc2)nc2ccccc21`: the displacement was found to be -1.3%.
On to `CCc1ccc(N2C(=O)NC(=O)/C(=C\c3ccc(OCC(=O)O)c(OC)c3)C2=O)cc1`, for which the displacement was found to be 9.9%.
For `O=C(CCN1C(=O)/C(=C\c2cccs2)SC1=S)Nc1ccccc1C(=O)O`, the displacement was 19.8%.
To `C=CCNC(=O)CN(c1ccc(OC)cc1)S(C)(=O)=O` belongs 1.7%; to `CC(=O)CCc1oc2ccc([N+](=O)[O-])cc2c1-c1ccc(C)o1`, 3.5%.
As to `CCCCc1ccc(/C=C2/C(=O)ON=C2c2ccccc2)s1`, the displacement amounted to 40.8%.
Take `COc1ccc(N(CC(=O)NCCc2ccccc2)S(C)(=O)=O)c(OC)c1`: the displacement was 3.4%.
With `Cc1ccc2c(c1)NC(c1ccccc1)C1=C(CC(C)(C)CC1=O)N2` (centres undefined), the displacement turned out to be -3.1%.
`CCc1c(C)nc2ccc(C)cc2c1SCC(=O)O`: the displacement was 9.8%.
`Cc1c(-c2ccc(Cl)cc2)nc2ccccc2c1C(=O)Nc1ccc(F)cc1F`: the displacement came to -9.1%.
Regarding `CCOc1cccc(/C=C2/SC(=S)NC2=O)c1O`, the displacement was determined as 5.7%.
Consider `Cn1c(=O)cc(-c2ccccc2)c2ccccc21`, for which the displacement was determined as 7.4%.
To `CC(C)c1ccccc1OCCCN1CCOCC1` belongs -6%; to `Cc1ccc(C(=O)Nn2c(O)c(C3=c4ccccc4=NC3=O)sc2=S)cc1`, -18.6%; to `CC(=O)NC1=NC(=O)/C(=C\c2ccc(-c3ccccc3C(=O)O)o2)S1`, 14.5%.
On to `COc1ccc(/C=C/C(=O)c2ccc(Br)cc2)cc1[N+](=O)[O-]`, for which the displacement was 12.9%.
Then `COc1ccc(/C=C2\C=C(c3ccc(Cl)cc3)OC2=O)c(OC)c1`, with 25.2%; and `COc1ccc(/C=C/C(=O)c2ccc([N+](=O)[O-])cc2)cc1`, with 105%; and `Cc1ccc(N2C(=O)NC(=O)/C(=C\c3ccc(N4CCCCC4)o3)C2=O)cc1`, with -139%.
For `CCN(CC)CCCCOc1ccc(Cl)c(C)c1`, the displacement was -10.7%.
In the case of `COc1ccccc1NC(=O)c1cc(-c2cccs2)nc2ccccc12`, the displacement was -3.7%.
Turning to `CN(C)c1ccc(/C=C(/C#N)C(=O)Nc2cccc(Br)c2)cc1`, the displacement was found to be 53.8%.
With `O=C(Nc1ccc(-c2nnc(-c3ccccc3)o2)cc1)c1cccs1`, the displacement stood at 15.3%.
As for `CCOc1ccc(/C=C2/NC(=S)NC2=O)cc1`, the displacement came out at 10.8%.
As to `Cc1cc(Cl)ccc1OCC(N)=O`, the displacement was found to be -0.8%.
To `O=C1C2C(c3ccc(Cl)cc3)OC3(C(=O)c4ccccc4C3=O)C2C(=O)N1c1ccc(F)c([N+](=O)[O-])c1` (centres undefined) belongs 5.6%; to `COc1cccc(OC)c1C(=O)Nc1ccc(C(=O)Oc2ccccc2)c(O)c1`, -9.1%; to `NC1=NC(=O)/C(=C\c2ccc(S(=O)(=O)O)cc2)S1`, 12.8%.
In the case of `COc1ccc(C2=NN(C(C)=O)C(c3ccccc3OC)C2)cc1` (centres undefined), the displacement worked out at 2.3%.
Consider `O=[N+]([O-])c1cccc(S(=O)(=O)NCc2ccccc2)c1`, for which the displacement stood at -3.3%.
Then `CCOC(=O)c1c(NC(=O)COc2c(C)cc(C)cc2C)sc(C(=O)Nc2ccccc2)c1C`, with 13.1%; and `O=C(Nc1ccc(F)c(Cl)c1)c1cc([N+](=O)[O-])ccc1Cl`, with -10.3%; and `COc1ccc(/C=C2\C=C(c3ccc(C)cc3)OC2=O)cc1[N+](=O)[O-]`, with 6.6%.
Then `O=C(Nc1ccccc1)/C(=C\c1cccc(Br)c1)NC(=O)c1ccccc1`, with 4.5%; and `O=C1C(=O)N(c2nncs2)C(c2ccc(Cl)cc2)/C1=C(\O)c1ccc(F)cc1` (centres undefined), with 20.8%.
